Test results: PubChem BioAssay (Tox21)
Inconclusive results are not listed. Activity calls are given as the source filed them. Unless noted, calls follow the shape of the dose curve; as a rule, active = well fitted cell-killing curve with a large enough effect in the repeat runs; inconclusive = weak or mixed curves; inactive = no such curve, though single readings can be large or run the other way.

System: not listed separately
Experiment: qHTS assay to identify small molecule agonists of the peroxisome proliferator-activated receptor delta (PPARd) signaling pathway - cell viability counter screen (AID 743211); also: nearly all actives have a fitted effect of over 55% in size
Conditions: PPARd-bla HEK293H viability, CellTiter-Glo luminescence, 17 h; series mostly up to 62.6 µM; activity change, negative = cytotoxicity: at the top concentration
Method in brief: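 Read-out: CellTiter-Glo luminescence, 30 min RT, measured in the same wells as the beta-lactamase reporter. Cells: GeneBLAzer PPAR delta UAS-bla HEK293H, 3000 cells/well, compound exposure 17 h at 37C.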
% is scaled to controls: 0 for no effect and ±100 for the full control effect.

SMILES | activity change, negative = cytotoxicity
C[C@H](N)C(=O)N[C@@H](C)C(=O)NC1[C@H]2CN(c3nc4c(cc3F)c(=O)c(C(=O)O)cn4-c3ccc(F)cc3F)C[C@@H]12 (some centres undefined) | 8.18% (inactive)
CCc1ccc2c(c1)C(=O)c1ccccc1C2=O | 2.32% (inactive)
Nc1cccc2c(=O)[nH][nH]c(=O)c12 | 0.726% [at 81.1 µM] (inactive)
CCCCCCCCCCCCSCCOCCO | -1.82% (inactive)
C=C[Si](OCC)(OCC)OCC | 9.3% (inactive)
O=C(O)c1ccccc1[N+](=O)[O-] | -4.49% (inactive)
COc1ccc(C(=O)Nc2ccccc2)cc1[N+](=O)[O-] | -6.59% [at 81.1 µM] (inactive)
O=C(O)c1cccnc1Nc1cccc(C(F)(F)F)c1 | -21.4% (inactive)
O=C(O)c1cccc(C(=O)O)c1C(=O)O | -3.4% [at 81.1 µM] (inactive)
SCCOCCOCCS | 3.34% (inactive)
Clc1nc2ccccc2nc1Cl | 9.89% [at 81.1 µM] (inactive)
O=C(O)c1cc(C(=O)O)c(C(=O)O)cc1C(=O)O | -4.52% (inactive)
CCN(CCCCOC(=O)c1ccc(OC)c(OC)c1)C(C)Cc1ccc(OC)cc1 (centres undefined) | -13.5% (inactive)
C=C[Si]1(C)O[Si](C)(C=C)O[Si](C)(C=C)O[Si](C)(C=C)O1 (centres undefined) | -6.07% (inactive)
CC(O)C(C)O (centres undefined) | 3.49% [at 81.1 µM] (inactive)
O=C1CCCN1CCO | -17.7% (inactive)
Cc1c(N=C=O)cccc1N=C=O | 5.79% [at 81.1 µM] (inactive)
CC(=O)Nc1ccn(C2COC(COC(=O)c3ccccc3)O2)c(=O)n1 (centres undefined) | -9.29% (inactive)
C[C@]12CCC(=O)C=C1[C@@H]1C[C@@H]1[C@H]1[C@@H]3[C@@H]4C[C@@H]4[C@@]4(CCC(=O)O4)[C@@]3(C)CC[C@@H]12 | -7.64% (inactive)
O=c1c2ccccc2oc2ccccc12 | 13.4% (inactive)
CC(=O)Oc1cccc2c1C(=O)c1c(OC(C)=O)cc(C(=O)O)cc1C2=O | -8.06% (inactive)
COc1ccc(/C=C/c2cc(OC)cc(=O)o2)cc1 | -6.24% (inactive)
O=C(N[C@@H](Cc1ccccc1)[C@@H](O)C(=O)N1C[C@@H](O)[C@@H](O)C1)c1cc2cc(Cl)ccc2[nH]1 | -19.9% (inactive)
Cc1nc2sccn2c(=O)c1CCN1CCC(=C(c2ccc(F)cc2)c2ccc(F)cc2)CC1 | 3.82% (inactive)
CO[C@@H]1[C@@H](O[C@@H]2O[C@H](C)[C@@H](O[C@H]3C[C@@](C)(O)[C@@H](O)[C@H](C)O3)[C@H](N(C)C)[C@H]2O)[C@@H](CC=O)C[C@@H](C)[C@@H](O[C@@H]2CC[C@H](N(C)C)[C@@H](C)O2)/C=C/C=C/C[C@@H](C)OC(=O)C[C@H]1OC(C)=O | -12.3% (inactive)

Target: Peroxisome proliferator-activated receptor delta (Homo sapiens) (UniProt Q03181)
Sequence (Q03181 whole entry, looked up): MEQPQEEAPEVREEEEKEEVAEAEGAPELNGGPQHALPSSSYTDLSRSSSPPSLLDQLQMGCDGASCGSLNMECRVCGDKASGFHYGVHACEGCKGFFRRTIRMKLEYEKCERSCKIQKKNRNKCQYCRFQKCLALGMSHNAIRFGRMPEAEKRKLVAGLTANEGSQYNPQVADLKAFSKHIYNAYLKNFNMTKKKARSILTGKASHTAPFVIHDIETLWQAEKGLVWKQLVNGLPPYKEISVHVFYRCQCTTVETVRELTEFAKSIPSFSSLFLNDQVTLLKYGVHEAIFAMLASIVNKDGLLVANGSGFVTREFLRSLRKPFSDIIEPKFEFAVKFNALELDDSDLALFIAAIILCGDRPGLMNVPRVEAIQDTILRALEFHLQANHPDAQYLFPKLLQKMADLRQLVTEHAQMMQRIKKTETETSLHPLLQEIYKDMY
Experiment: qHTS assay to identify small molecule agonists of the peroxisome proliferator-activated receptor delta (PPARd) signaling pathway (AID 743212; calls by dose curve)
Conditions: HEK293H PPARd-UAS-bla, beta-lactamase FRET ratio, 17 h; series mostly up to 62.6 µM; activation: at the top concentration
Method in brief: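 Tox21 library screened in GeneBLAzer PPARd UAS-bla HEK293H cells. After compound treatment at 37 C, a FRET-based beta-lactamase substrate was applied for 2 h and fluorescence recorded.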

SMILES | activation
C[C@H](CN1CCCC1)C(=O)c1ccc(C(F)(F)F)cc1 | -2.44% (inactive)
CC1=CC(=C(c2ccc(N)cc2)c2ccc(N)cc2)C=CC1=N | -0.0637% [at 5.95 µM] (inactive)
Oc1ccc(CCNCCCCCCNCCc2ccccc2)cc1O | 3.84% (inactive)
S=c1[nH][nH]c(=S)s1 | 3.12% (inactive)
CCCN(C1CCN(C(=O)C2CCNCC2)CC1)[C@@H]1CCc2ccc(OC)cc2C1 | -0.113% (inactive)
CC(C)(Cc1c[nH]c2ccccc12)NCC(O)COc1ccccc1C#N (centres undefined) | -2.67% (inactive)
O=Cc1ccc(Cl)c([N+](=O)[O-])c1 | 2.36% (inactive)

System: not listed separately
Experiment: qHTS assay to identify small molecule antagonists of the peroxisome proliferator-activated receptor delta (PPARd) signaling pathway - cell viability counter screen (AID 743213); also: nearly all actives have a fitted effect of over 50% in size
Conditions: PPARd-bla HEK293H viability, CellTiter-Glo luminescence, 17 h; series mostly up to 62 µM; viability change, negative = cytotoxic: at the top concentration
Method in brief: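 CellTiter-Glo was added to PPARd-bla HEK293H wells following 17 h compound treatment in the presence of 300 nM L165041. Luminescence was recorded after 30 min at room temperature.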

SMILES | viability change, negative = cytotoxic
CC1=C(C)C(=O)C(CCCCC#CCCCC#CCO)=C(C)C1=O | 13.2% (inactive)
CCc1ccc2c(c1)C(=O)c1ccccc1C2=O | 3.92% (inactive)
CC1=CC(=C(c2ccc(N)cc2)c2ccc(N)cc2)C=CC1=N | -32.9% [at 6.26 µM] (inactive)
NCCOCCOCCN | -12.2% (inactive)
C=C[Si](OCC)(OCC)OCC | 1.26% (inactive)
O=C(O)c1ccccc1[N+](=O)[O-] | -13.2% (inactive)
SCCOCCOCCS | 1.14% (inactive)
Clc1nc2ccccc2nc1Cl | 4.86% [at 80.4 µM] (inactive)
Oc1ccc(CCNCCCCCCNCCc2ccccc2)cc1O | -27.5% (inactive)
c1ccc(CN(Cc2ccccc2)Cc2ccccc2)cc1 | 14.8% (inactive)
CCCC1CCCC(=O)O1 (centres undefined) | -4.25% (inactive)
O=C1CCCN1CCO | 0.341% (inactive)
S=c1[nH][nH]c(=S)s1 | 7.38% (inactive)
Cc1c(N=C=O)cccc1N=C=O | -2.47% [at 80.4 µM] (inactive)
CCCN(C1CCN(C(=O)C2CCNCC2)CC1)[C@@H]1CCc2ccc(OC)cc2C1 | -21.2% (inactive)
CCCCCCC/C=C/C=O | -2.43% (inactive)
CC(=O)Nc1ccn(C2COC(COC(=O)c3ccccc3)O2)c(=O)n1 (centres undefined) | -10.5% (inactive)
C[C@]12CCC(=O)C=C1[C@@H]1C[C@@H]1[C@H]1[C@@H]3[C@@H]4C[C@@H]4[C@@]4(CCC(=O)O4)[C@@]3(C)CC[C@@H]12 | 19% (inactive)
CC(=O)Oc1cccc2c1C(=O)c1c(OC(C)=O)cc(C(=O)O)cc1C2=O | -3.6% (inactive)
O=Cc1ccc(Cl)c([N+](=O)[O-])c1 | -13.5% (inactive)

Target: Peroxisome proliferator-activated receptor delta (Homo sapiens) (UniProt Q03181)
Experiment: qHTS assay to identify small molecule antagonists of the peroxisome proliferator-activated receptor delta (PPARd) signaling pathway (AID 743215; active = well fitted inhibition curve with a large enough effect in the signal ratio in the repeat runs, not every such curve was filed as active; the % refers to the signal ratio;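 also: cells stimulated with agonist L165041 at 300 nM final during compound exposure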)
Conditions: HEK293H PPARd-UAS-bla, beta-lactamase FRET ratio, antagonist, 17 h; series mostly up to 62 µM; ratio activity, negative = inhibition: at the top concentration
Method in brief: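 HEK293H GeneBLAzer PPARd UAS-bla reporter cells; cpd + L165041 300 nM final, 17 h 37 C; LiveBLAzer B/G FRET substrate 2 h RT; fluorescence intensity read-out. Antagonist mode.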

SMILES | ratio activity, negative = inhibition
C[C@H](CN1CCCC1)C(=O)c1ccc(C(F)(F)F)cc1 | -27.2% (inactive)
CC1=CC(=C(c2ccc(N)cc2)c2ccc(N)cc2)C=CC1=N | -10.9% [at 6.26 µM] (inactive)
Oc1ccc(CCNCCCCCCNCCc2ccccc2)cc1O | -2.96% (inactive)
CC(O)C(C)O (centres undefined) | -2.02% [at 80.4 µM] (inactive)
S=c1[nH][nH]c(=S)s1 | -27.2% (inactive)
CCCN(C1CCN(C(=O)C2CCNCC2)CC1)[C@@H]1CCc2ccc(OC)cc2C1 | -18.3% (inactive)
CC(C)(Cc1c[nH]c2ccccc12)NCC(O)COc1ccccc1C#N (centres undefined) | -11.7% (inactive)
